Sampled rows, rich in hits. Any-hit rate of the full collection: about 21%.
IL1B secr inh = qHTS for Inhibitors of Inflammasome Signaling: IL-1-beta AlphaLISA Primary Screen. THP-1 LPS/ATP IL-1B secretion, AlphaLISA, 16 h; stronger effect = lower value. 360,000 tested, 4.7% active. activity change, % at 57.5 µM. AID 743279, 2014; in the data active = activity change below about -50%; inconclusive = mostly about -30% to -49%
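THP-1 cells pretreated 1 hr with compounds (up to 57.5 uM final), then stimulated with LPS (250 ng/mL final) plus ATP (1.25 mM final); secreted IL-1B measured by AlphaLISA after 16 hr, decreased signal indicating inhibition.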
RORgamma inh = qHTS for inhibitors of ROR gamma transcriptional activity | AID 2551, 2010 | 310,000 tested, 5.4% active | Potency, µM (doses to about 53.6 µM), without a hit: top-dose activity change, negative = inhibition, actives largely listed as inhibitors | Drosophila S2 Gal4-RORgamma UAS-luciferase reporter, 20 h; note: potency is the fitted concentration of half-maximal effect; nearly all actives have a fitted effect of over 60% in size
Target sequence (P51450 whole entry, looked up, the tested form may be a part): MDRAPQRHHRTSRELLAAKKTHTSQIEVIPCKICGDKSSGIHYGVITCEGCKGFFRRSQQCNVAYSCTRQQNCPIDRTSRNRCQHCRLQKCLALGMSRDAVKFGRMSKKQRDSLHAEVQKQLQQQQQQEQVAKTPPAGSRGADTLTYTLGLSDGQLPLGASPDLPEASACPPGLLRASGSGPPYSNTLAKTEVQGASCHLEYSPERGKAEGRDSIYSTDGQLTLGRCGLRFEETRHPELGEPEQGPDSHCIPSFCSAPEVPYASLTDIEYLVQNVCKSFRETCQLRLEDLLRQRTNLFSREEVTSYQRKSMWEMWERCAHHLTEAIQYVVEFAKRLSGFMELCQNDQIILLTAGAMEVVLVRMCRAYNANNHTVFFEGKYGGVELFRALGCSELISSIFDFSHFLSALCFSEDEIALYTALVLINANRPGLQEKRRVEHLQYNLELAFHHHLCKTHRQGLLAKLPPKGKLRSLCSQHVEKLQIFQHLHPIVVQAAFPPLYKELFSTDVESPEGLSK
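A Gal4/UAS one-hybrid system in insect cells: metallothionein-promoter Gal4–ROR gamma fusion plus Photinus luciferase reporter. Copper sulfate 700 uM final, 20 hr ambient incubation, luminescent detection after 10 min with reagent.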
ELG1 DNA repair = qHTS screen for small molecules that inhibit ELG1-dependent DNA repair in human embryonic kidney (HEK293T) cells expressing luciferase-tagged ELG1. Potency, µM (series often up to 46.1 µM), for the others: top-dose activity change, negative = inhibition, usual class: inhibitors. 330,000 tested, 2.3% active. HEK293T ELG1-luciferase reporter, luminescence, 16 h; DNA damage induced by 5-fluorouridine. AID 504467, 2011; note: potency is the fitted concentration of half-maximal effect; nearly all actives have a fitted effect of over 55% in size
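5-Fluorouridine DNA damage + compound/DMSO, 2,000 cells/well, 16 h, 37 °C/5% CO2. ONE-Glo, 30 min RT, luminescence. Readout = decrease in reporter signal.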
DT40 TDP1 no CPT = qHTS for Inhibitors of human tyrosyl-DNA phosphodiesterase 1 (TDP1): qHTS in cells in absence of CPT. AID 686978, 2013. 420,000 tested, 15% active. DT40 Tdp1-/- hTDP1 cells, no CPT, ATP luminescence, 48 h. Potency, µM (titrated, usually from 46.2 µM), without a hit: top-dose activity change, negative = growth inhibition, hits mostly inhibitors; note: potency is the fitted concentration of half-maximal effect; nearly all actives have a fitted effect of over 55% in size
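A cellular qHTS used chicken DT40 cells lacking endogenous Tdp1 but carrying stably transfected human TDP1. Compounds were applied without camptothecin, and cell growth kinetics were judged by ATP-dependent luminescence after ≥48 hr.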
VP16 counter = VP16 counterscreen qHTS for inhibitors of ROR gamma transcriptional activity; Drosophila S2 Gal4-VP16 UAS-luciferase, luminescence, 20 h; Potency, µM (top dose mostly 53.6 µM), inactives show top-dose activity, negative = inhibition, hits mostly inhibitors; 310,000 tested, 3.5% active;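 note: Gal4-VP16 expression switched on by copper sulfate through the metallothionein promoter; potency is the fitted concentration of half-maximal effect; nearly all actives have a fitted effect of over 50% in size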
DT40 TDP1 CPT = qHTS for Inhibitors of human tyrosyl-DNA phosphodiesterase 1 (TDP1): qHTS in cells in presence of CPT | chicken DT40 Tdp1-/-;hTDP1 cells + 20 nM CPT, ATP luminescence, 48 h | Potency, µM (titrated, usually from 46.2 µM), without a hit: at the top dose activity change, negative = growth inhibition, actives largely listed as inhibitors | 420,000 tested, 12% active; note: potency is the fitted concentration of half-maximal effect; nearly all actives have a fitted effect of over 55% in size
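Cell growth measured by CellTiter-Glo luminescence after a minimum 48 h, 37 C compound exposure with 20 nM CPT in Tdp1-knockout DT40 cells stably expressing hTDP1, seeded 400/well; qHTS titration format.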
* hit, by the source's call; ? = inconclusive; . = not tested or not shown; [ ] = dose if it differs, or a comment. Unless noted, calls come from the whole dose curve; as a rule, active = well fitted curve in the direction sought with a large enough effect; inconclusive = small, poorly fitted or top-dose-only effect, or another doubt; inactive = no such curve, though single readings can be large; an effect the other way counts as inactive or inconclusive. % is set by controls: 0 for no effect and ±100 for the full control effect.

SMILES | IL1B secr inh | RORgamma inh | ELG1 DNA repair | DT40 TDP1 no CPT | VP16 counter | DT40 TDP1 CPT
COc1ccc(-c2ccc(C3C(C#N)=C(N)Oc4n[nH]c(C)c43)o2)cc1 (stereo not given) | -3.3 | ? | 0.0% | 20.6µM* | -25.5% | 20.6µM*
CCOc1ccccc1NC(=S)NCCc1ccccc1 | 1.1 | 1.26µM* | -29.0% | ? | 5.01µM* | ?
OCCCCNCc1ccc(OCc2ccc(Cl)cc2)cc1 | -3.1 | 1.6% | ? | ? | -11.4% | ?
CC(C)(C)OC(=O)N1CCC(c2c(C(=O)N3CCN(c4ccccn4)CC3)cnn2-c2ccccc2Cl)CC1 | . | . | . | 18.4µM* | . | ?
CCOc1cc(/C=N/Nc2nc(-c3cccs3)c(NC(C)=O)s2)ccc1O | -60.4* | -5.1% | ? | 13µM* | -2.1% | -2.9%
COc1ccc(C(O)(CCC(C)C)C(CN2CCOCC2)c2ccc(Cl)cc2)cc1 (stereo not given) | -81.4* | 19.3% | -13.7% | 14.6µM* | -2.6% | ?
CCOc1ccccc1NC(=O)COc1coc(CN2CCc3ccccc32)cc1=O | 19.2 | . | ? | ? | . | ?
Cc1ccc(N2C(=O)N(CC(=O)Nc3cccc(Cl)c3)C(=O)C2C)cc1 (stereo not given) | -60.6* | . | 14.7% | ? | . | ?
CCOC(=O)C1CCN(C2=NC(=O)/C(=C/c3ccc(Cl)cc3)S2)CC1 | -50.4* | 1.7% | -8.5% | -9.6% | 3.1% | ?
C[C@@H]1CN([C@@H](C)CO)C(=O)CCCn2nncc2CO[C@H]1CN(C)S(=O)(=O)c1ccccc1C#N | 30.5 | . | . | -19.8% | . | -9.1%
COc1cccc(/C=C/C(=O)OCC(=O)c2ccc(C)c(C)c2)c1OC | -5.2 | . | 6.9% | 25.9µM* | . | -27.5%
Cc1cccc(N(C(=O)CNC(=O)c2ccco2)C(C(=O)NC2CCCC2)c2cccnc2)c1C (stereo not given) | 11.6 | 7.3% | 5.1% | 7.4% | -4.8% | 25.1%
CCCN1C(C)C(C(=O)OCC)=CN(Cc2cccc(I)c2)S1(=O)=O (stereo not given) | 5.3 | . | -2.2% | 16.4µM* | . | ?
Cn1c(=O)c2c(nc(NCc3ccco3)n2CCc2ccccc2)n(C)c1=O | -17.6 | 12.6µM* | ? | 6.51µM* | 7.94µM* | 7.31µM*
COc1ccc(-c2cc(C(=O)N3CCN(c4ccccc4)CC3)no2)cc1OC | 13.0 | 26.2% | -13.3% | ? | 0.3% | -28.8%
Cc1ccc2nc(C)cc(Nc3ccc([N+](=O)[O-])cc3)c2c1 | 14.8 | 7.08µM* | ? | 0.92µM* | 5.01µM* | 1.03µM*
CCc1cccc(N=c2c([N+](=O)[O-])nn(-c3ccc(Cl)cc3)n2O)c1 | 5.3 | -2.6% | -23.2% | ? | -4.0% | 20.6µM*
COc1ccccc1N1CC(C(=O)OCC(=O)c2c(N)n(C)c(=O)n(C)c2=O)CC1=O (stereo not given) | 36.4 | . | . | -1.4% | . | 3.9%
CCc1nc2c(OCCC3CCCCC3)cccn2c1N(C=O)Cc1ccc(OC)cc1 | -21.9 | . | . | ? | . | ?
O=C(CN1CCN(C(=O)c2cncn2-c2ccccc2)CC1)Nc1ccccc1Cl | -10.1 | . | 13.6% | -24.2% | . | -13.9%
CC(C)c1nc2cc(C(=O)N3CCNC(=O)C3c3ccc(F)cc3)ccc2o1 (stereo not given) | 8.6 | ? | -0.4% | -24.9% | ? | ?
O=C(c1ccco1)N1CCN(CC(O)COc2ccc3oc4ccccc4c3c2)CC1 (stereo not given) | -23.8 | ? | ? | ? | -10.9% | 18.4µM*
Cc1cc(C)c(NC(=O)CN(C)CC(=O)Nc2cccc(S(=O)(=O)N(C)c3ccccc3)c2)c(C)c1 | ? | . | ? | 23.1µM* | . | ?
C[C@H]1CN([C@@H](C)CO)C(=O)CCCn2cc(nn2)CO[C@@H]1CN(C)C(=O)Cc1ccccc1 | 16.5 | . | . | -27.0% | . | 16.0%
CC1CCN(CC(=O)Nc2cccc(Cl)c2)CC1 | -22.6 | 24.5% | 2.9% | 1.4% | -7.0% | ?
SMILES | IL1B secr inh | RORgamma inh | ELG1 DNA repair | DT40 TDP1 no CPT | VP16 counter | DT40 TDP1 CPT
COc1ccc(CCNC(=O)Cc2c(C)c3cc4c(C(C)(C)C)coc4c(C)c3oc2=O)cc1OC | . | . | . | 8.2µM* | . | 6.51µM*
CCCN(CCC)CCCNC(=O)Cn1ncc2c3ccccc3n(Cc3ccc(F)cc3)c2c1=O | . | . | . | 20.6µM* | . | 18.4µM*
CC(C)(C)c1ccc(-c2noc(CCC(N)=O)n2)cc1 | 14.0 | ? | ? | ? | -17.1% | -21.3%
Cc1nc(N2CCN(C)CC2)c2c(C)c(C(=O)Nc3ccc(F)cc3)sc2n1 | -78.4* | 23.2% | -14.4% | ? | 3.3% | ?
Cc1ccc2c(c1)c1n[nH]c(=S)nc1n2CCc1ccccc1 | 17.4 | 3.98µM* | ? | 25.9µM* | ? | 16.4µM*
Cc1ccc(Oc2ccc(NC(=O)c3ccco3)cc2)cc1 | -20.6 | 30.9%[10 µM] | ? | ? | -2.8% | ?
CC1(C(=O)Nc2ccc(S(=O)(=O)Nc3ncccn3)cc2)CCCC1 | 15.0 | . | 19.6% | -16.7% | . | 8.7%
O=C1ON=C(c2ccccc2)/C1=C/c1ccc(-c2ccccc2[N+](=O)[O-])o1 | -110.4* | ? | ? | 14.6µM* | 10µM* | 11.6µM*
COc1ccc(CCNC(=O)C(C)n2nc(C)c3sc4ccccc4c3c2=O)cc1OC (stereo not given) | . | . | . | 18.4µM* | . | 14.6µM*
Cc1cccc(NC(=O)CSc2ncc3c(n2)-c2ccccc2N(Cc2ccc(F)cc2)S3(=O)=O)c1C | . | . | . | -25.3% | . | ?
O=C(NCc1cccc(F)c1)c1cccc2c1C(=O)c1ccc(N3CCOCC3)cc1S2(=O)=O | -0.1 | . | ? | ? | . | ?
CCc1ccc([C@H]2C(C(=O)O)=C[C@@H](CC3CCCC3)N2S(=O)(=O)c2ccc(C)cc2)cc1 | 8.2 | . | 0.2% | -12.6% | . | ?
CCN(CC(=O)Nc1ccc(OC)cc1)C(=O)c1cccc(S(=O)(=O)N2CCN(c3ccccc3)CC2)c1 | -29.9 | . | . | -15.7% | . | -4.7%
N#CC1=C(N)CCC1 | . | . | . | -22.8% | . | -11.9%
